HepG2 tox = HepG2 cytotoxicity, counter-screen for TGF-b inhibitors. 410,000 compounds, 0.76% hits. HepG2 CAGA-GFP viability, ATP luminescence, 18 h. Potency, µM (doses to about 46.1 µM), for the others: top-dose activity change, negative = cytotoxicity, hits mostly cytotoxic. AID 588856
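CellTiter-Glo luminescence gave cytotoxicity after 18 hours at 37 degrees C. The cells were HepG2 CAGA-GFP in 1% FBS DMEM, stimulated with 500 pg/mL TGF-beta after compound addition. %Activity was normalised to no-cell wells (complete cell-killing) and DMSO (no toxicity), and curves were fitted and classified.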
S2 tox = viability counter-screen for ATXN expression inhibitors. S2 cells (HEK-293 line with an ATXN2-luciferase reporter) viability, CellTiter-Fluor protease fluorescence, 24 h. Potency, µM (highest dose often 56.7 µM), usual class: cytotoxic. 400,000 compounds, 0.49% hits; also: nearly all actives have a fitted effect of over 40% in size
TGFb inhibitor = TGF-b pathway inhibition | Potency, µM (series often up to 46.1 µM), inactives show at the top dose activity, negative = inhibition, actives largely listed as inhibitors | AID 588855 | 410,000 compounds, 1.2% hits | HepG2 CAGA-GFP TGF-b/SMAD3 reporter, GFP fluorescence, 18 h; TGF-beta stimulated, 500 pg/mL final; also: % is scaled to controls: 0 for no effect and ±100 for the full control effect; nearly all actives have a fitted effect of over 65% in size
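Inhibition of TGF-beta-driven CAGA-GFP reporter expression in HEPG2 cells is measured by cellular GFP fluorescence after 18 h stimulation with 500 pg/mL recombinant TGF-beta in 1% FBS medium at 37 degrees C.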
DT40 TDP1 CPT = DT40-hTDP1 cell growth loss with CPT; chicken DT40 Tdp1-/-;hTDP1 cells + 20 nM CPT, ATP luminescence, 48 h; Potency, µM (series often up to 46.2 µM), for inactives: at the highest dose activity change, negative = growth inhibition, actives largely listed as inhibitors; 420,000 compounds, 12% hits; also: % is scaled to controls: 0 for no effect and ±100 for the full control effect; nearly all actives have a fitted effect of over 55% in size
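Cell growth measured by CellTiter-Glo luminescence after a minimum 48 h, 37 C compound exposure with 20 nM CPT in Tdp1-knockout DT40 cells stably expressing hTDP1, seeded 400/well; qHTS titration format.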
ATXN2 expr inh = inhibitors of ATXN2 expression; HEK-293 ATXN2-luciferase reporter, luminescence, 24 h; Potency, µM (top dose mostly 57 µM), for inactives: at the top dose activity change, negative = inhibition, most hits filed as inhibitors; 360,000 compounds, 0.72% hits; also: % is scaled to controls: 0 for no effect and ±100 for the full control effect; nearly all actives have a fitted effect of over 55% in size
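qHTS (up to 57 uM final) was run with 24 h compound exposure of reporter cells at 37 °C. Each well was multiplexed: SteadyGlo luminescence measured ATXN2-luciferase expression after a fluorogenic Gly-Phe-AFC viability readout (25 uM final).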
TDP1 cell noCPT = qHTS for Inhibitors of human tyrosyl-DNA phosphodiesterase 1 (TDP1): qHTS in cells in absence of CPT; DT40 Tdp1-/- hTDP1 cells, no CPT, ATP luminescence, 48 h; 420,000 compounds, 15% hits; Potency, µM (titrated, usually from 46.2 µM), for inactives: at the top dose activity change, negative = growth inhibition, actives largely listed as inhibitors; AID 686978, 2013; also: % is scaled to controls: 0 for no effect and ±100 for the full control effect; nearly all actives have a fitted effect of over 55% in size
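A cellular qHTS used chicken DT40 cells lacking endogenous Tdp1 but carrying stably transfected human TDP1. Compounds were applied without camptothecin, and cell growth kinetics were judged by ATP-dependent luminescence after ≥48 hr.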
* = called active by the depositor; i = inactive; ? = inconclusive; / = no result given. Only some compounds are listed: those with a hit (about 17% of all), similar ones and a draw of the others. Calls follow the shape of the dose curve; as a rule, active = well fitted curve in the direction sought with a large enough effect; inconclusive = small, poorly fitted or top-dose-only effect, or another doubt; inactive = no such curve, though single readings can be large; an effect the other way counts as inactive or inconclusive. Potency is read from the fitted curve at half-maximal effect.

SMILES	HepG2 tox	S2 tox	TGFb inhibitor	DT40 TDP1 CPT	ATXN2 expr inh	TDP1 cell noCPT
CC1=C(C(=O)Nc2ccccc2)C2(CCCCC2)C(C#N)=C(SCC(N)=O)N1	7%	i	0%	?	0%	16µM*
O=C(NN=C1CCCC1)c1ccn[nH]1	-1%	i	-14%	-13%	13%	2%
COc1cc(/C=N/NC(=O)NC23CC4CC(CC(C4)C2)C3)ccc1OCC(N)=O	-32%	i	2%	?	/	8.2µM*
COc1ccc(/C(N)=N/OC(=O)N2CCOCC2)cc1	-28%	?	-22%	?	?	21µM*
Cc1ncc(CO)c2c1Oc1nc(-c3ccc(F)cc3)nc(SCc3ccc(F)cc3Cl)c1C2	-1%	i	-5%	17%	4%	-8%
Cc1ccc(CNc2ncnc3c2nnn3C)cc1	-7%	/	-25%	-6%	/	?
COc1ccc(CCN2CN(S(=O)(=O)c3ccc(OC)cc3)c3nc4ccccc4nc32)cc1	-11%	i	-14%	?	26%	?
CCN1C(=O)c2ccccc2Sc2ccc(NC(=O)Nc3cccc([N+](=O)[O-])c3C)cc21	6%	i	?	21µM*	?	?
COc1ccc(CCn2c(C)nc3ccccc3c2=O)cc1OC	-18%	?	-1%	?	/	21µM*
CSc1ccc(CN2CCC2(C)C(=O)NC2CCN(Cc3ccccc3)CC2)cc1 (centres undefined)	-29%	i	0%	26µM*	-7%	18µM*
c1ccc(-c2csc3ncnc(NCCCN4CCOCC4)c23)cc1	4%	i	7%	12µM*	0%	13µM*
COC(=O)c1cc(NC(=O)C(C)c2ccc(CC(C)C)cc2)ccc1O (centres undefined)	-22%	i	?	21µM*	0%	?
CC(SCc1ccccc1)C(=O)Nc1ccccc1F (centres undefined)	-7%	i	-7%	4%	/	-3%
CCCCCn1c(CN2CCN(CCO)CC2)nc2c1c(=O)n(C)c(=O)n2C	-28%	i	-8%	-7%	2%	-14%
COc1ccc2[nH]c(=O)c(C(c3nnnn3C3CCCCC3)N3CCN(C)CC3)cc2c1 (centres undefined)	3%	i	-16%	-7%	1%	8%
Clc1nc2ccccc2cc1/C=N/Nc1nc2ccccc2[nH]1	-16%	i	-4%	?	17%	15µM*
COc1ccc(CCNC(=S)Nc2ccccc2)cc1	-44%	?	?	?	/	?
Cn1cnc(=N)c2[nH]cnc21	/	/	/	/	292%	/
Cc1ccc(NS(=O)(=O)c2ccc3c(c2)NC(=O)C(C)C(=O)N3)cc1C (centres undefined)	-6%	i	19%	?	-2%	18µM*
CCOc1ncccc1C(=O)OCc1nnc(-c2ccccc2)o1	10%	i	0%	-5%	0%	1%
Cc1cccc(NC(=O)Cn2c(=O)n(Cc3ccccc3)c(=O)c3sc4ccccc4c32)c1	-15%	i	-35%	-13%	5%	-18%
NS(=O)(=O)c1cccc(NC(=O)Nc2ccc(Cl)cc2)c1	-3%	i	1%	-27%	32%	-21%
O=C(Nc1ccc(S(=O)(=O)N2CCCC2)cc1)C1CC(=O)N(c2ccc(F)cc2)C1 (centres undefined)	-3%	i	19%	?	2%	?
Cc1ccc(S(=O)(=O)NCCC(=O)NCCSc2ccc(Br)cc2)cc1	6%	i	-7%	-5%	-5%	?
O=C(/C=C/c1c(F)cccc1Cl)Nc1nc2ccccc2[nH]1	2%	i	-10%	-6%	25%	?
SMILES	HepG2 tox	S2 tox	TGFb inhibitor	DT40 TDP1 CPT	ATXN2 expr inh	TDP1 cell noCPT
CCOC(=O)c1cc(-c2ccccc2)n(CCC(=O)N2CCN(c3ccccn3)CC2)c1C	0%	i	-15%	15µM*	4%	21µM*
CN(C)CCCN(C(=O)c1cc(-c2cccs2)nc2ccccc12)c1nc2ccc(F)cc2s1	-113%	?	?	23µM*	?	13µM*
CCOC(=O)Nc1ccc2nc3n(c(=O)c2c1)CCCCC3	-6%	i	-7%	?	42%	-14%
COc1cccc(CN(C(=O)c2oc3ccccc3c2C)C2CCS(=O)(=O)C2)c1 (centres undefined)	-26%	/	?	?	/	21µM*
O=C(Nc1ccc2c(c1)OCCO2)C(=S)NCc1ccccc1	29%	i	-18%	0%	58%	-17%
Cc1ccc(NC2=C(NC(=O)c3ccccc3)C(=O)c3ccccc3C2=O)cc1Cl	16µM*	?	11µM*	8.2µM*	-8%	21µM*
Cc1nc(N2CCCCC2)c2c(-c3cccs3)csc2n1	5%	i	-5%	?	-22%	?
COc1ccc2nc(C)cc(N3CCOCC3)c2c1	5%	i	-16%	-26%	-7%	-24%
COc1cccc(CN(C)Cc2cc(=O)oc3c(C)c(C)ccc23)c1	-34%	i	-19%	13µM*	51%	?
Cc1ccc(-c2nc(-c3cc4cccc(OCc5cccc(C)c5)c4oc3=O)no2)cc1	-5%	i	42%	?	12%	9.2µM*
CCn1c(SCC(=O)c2[nH]c(C)c(C(C)=O)c2C)nnc1-c1ccccc1	3%	i	?	23µM*	-23%	26µM*
CCCOc1ccc(C2C(=O)N(C3CCC(C)CC3)CC(=O)N2CCc2ccccc2)cc1OC (centres undefined)	1%	/	17%	?	/	?
COc1ccc2[nH]c(=O)c(CN(Cc3cccs3)C(=S)Nc3cccc(C)c3)cc2c1	-3%	i	-32%	21µM*	-7%	13µM*
O=C(Cn1cnc2c(NCc3ccccc3)ncnc21)NCc1ccccc1	4%	i	-17%	4.1µM*	-1%	2.9µM*
COc1ccccc1-n1nc(-c2ccccc2)c2cnc3c(F)cc(F)cc3c21	-18%	i	-1%	-9%	5%	-22%
